Assay [1] in a line: inhibitors of TNFa-induced NFkB p65 translocation, primary screen, imaging, HUVEC, MLSMR starter and 10KST1 sets (AID 438;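 active means inhibition above 20% together with a positive visual image hit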;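 further: compound added about 3h40 before a 20 min TNFalpha stimulation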;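 on inhibition: signal is the nuclear over cytoplasmic p65 intensity ratio per well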). The conditions noted are these: HUVEC TNFa-induced p65 nuclear translocation; cell count: measured here: nuclei count (cytotoxicity indicator), at 2.08 µM unless noted; inhibition: at 2 µM, stronger effect = higher value unless noted.
A short description of assay [2]: inhibitors of mutant huntingtin aggregation, primary screen, imaging, exon1htt(103Q)mCFP cells, high-content imaging (AID 483).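 Further: compound exposure lasted 3 days before fixation.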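 On nuclei count: percent of the per-plate median nuclei count of sample wells.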 The settings on record: exon1htt(103Q)mCFP cell line, aggregate imaging, at 2 µM; inhibition of aggregation: stronger effect = higher value; nuclei count: measured here: cell count, toxicity.
The nature of assay [3]: inhibitors of E-selectin induction by TNFa, primary screen, imaging, HUVEC, immunofluorescence, MLSMR starter and 10KST1 sets (AID 487;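 active means visually confirmed hit in the image check and inhibition above 20%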;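 on inhibition: signal is fraction of cell area covered by stained E-selectin grains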;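 on nuclei count: 100% = median nuclei count of all wells on the same plate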). The conditions noted are these: HUVEC TNFalpha-induced E-selectin immunofluorescence imaging, at 2 µM; inhibition: stronger effect = higher value; nuclei count: measured here: cell number, toxicity.
Assay [4] can be described thus: DUSP6 inhibitors restoring Erk phosphorylation by chemical complementation, primary imaging in DUSP6-transfected HeLa (AID 609;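 active means compounds giving at least 50% inhibition in the cell-based MKP-3 phosphatase rescue imaging test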;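 on inhibition: phospho-Erk level distribution per well compared with pooled transfected vehicle control wells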). The conditions noted are these: HeLa MKP-3 transfected, phospho-Erk imaging KS statistic, at 10 µM.
Assay [5] has as its target Dual specificity protein phosphatase 6 (Homo sapiens) (UniProt Q16828). The assay is described as above. The conditions noted are these: HeLa MKP-3 transfected, phospho-Erk imaging KS statistic, at 10 µM, stronger effect = higher value.
Assay [6] has as its target Voltage-gated potassium channel subunit beta-2 (Rattus norvegicus) (UniProt P62483). As to the kind of experiment: KvBeta enzyme negative modulators, primary screen, biochemical, NADPH fluorescence (AID 622;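 active means fluorescence slope higher than the sample average by over 3 SD, cut at about -0.22 in these data, passing the limit was not always enough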;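 further: slope of raw intensity against log time taken from 70 to 1610 s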). The settings on record: recombinant KvBeta, 4-cyanobenzaldehyde reduction, at 10 µM, stronger effect = higher value.
The target is the same in assay [7]. As to the kind of experiment: KvBeta positive modulators, primary screen, biochemical, NADPH fluorescence (AID 623;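 active means NADPH fluorescence slope more negative than the mean of all samples by about 3 SD, 99.7% confidence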;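 further: fluorescence intensity change per second fitted from 20 to 320 s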). The conditions noted are these: Recombinant KvBeta, NADPH fluorescence decrease slope, 10 min; at 10 µM; stronger effect = lower value.
Assay [8] has as its target Alpha-2C adrenergic receptor (Homo sapiens) (UniProt P18825). As to the kind of experiment: modulators of alpha2C/GIRK thallium flux, primary screen, cell-based, HEK293 alpha2C/GIRK1/2 (AID 624;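 active means fluorescence slope after compound addition differing from the mean of all screened samples at 99.7% confidence, in either direction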;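 further: slope of fluorescence ratio to pre-addition baseline per second over 15 to 24 s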). The settings on record: thallium flux BTC fluorescence, at 10 µM, actives lie on both sides.
A short description of assay [9]: inhibitors of larval lipid processing in zebrafish, primary screen, whole organism, PED6 fluorescence, gall bladder and intestine (AID 686;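 active means a full or partial loss of lipid-probe fluorescence in the fish gall bladder, intestine or both, judged by eye; inactive means no fluorescence loss, or compound toxic to the fish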;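 further: larvae 5 to 7 days old with five fish per well; signal comes from phospholipase A2 cleavage of quenched PED6 carried via bile; overnight exposure to compound and PED6 before scoring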). The settings on record: Zebrafish larvae PED6 lipid processing, fluorescence scoring.
The nature of assay [10]: inhibitors of Chlamydomonas gravitaxis, primary screen, whole organism, Chlamydomonas reinhardtii, WT vs cilia-less mutant, absorbance, 96-well (AID 463189;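 active means inhibition at or above 50% relative to wild type and mutant plate controls; inactive means inhibition below 50%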;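 further: 0% = wild type cc124 cells in DMSO and 100% = ciliumless bld1 mutant cells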). The conditions noted are these: OD600 absorbance, 2 days, at 10 µM, stronger effect = higher value.
The nature of assay [11]: inhibitors of Sendai virus-induced IRF3 signaling, primary screen, TLR/RLR signaling modifier project, cell-based, Sendai virus stimulus, luciferase, 10K MLSCN set (AID 602276;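 active means inhibition at or above 50% at 10 µM; inactive means inhibition below 50%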;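 further: firefly luciferase from ISG56 promoter only with Renilla not read in this screen; 0% = Sendai virus plus DMSO and 100% = medium plus DMSO without virus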). The settings on record: HEK293 RL24 IRF3 luciferase reporter, at 10 µM, stronger effect = higher value.
Assay [12] is described as follows: inhibitors of poly I:C-induced TLR3 signaling, primary screen, cell-based, poly I:C stimulus, luciferase, 10K MLSCN set (AID 602277;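 active means inhibition of the reporter signal at or above 50%; inactive means inhibition below 50%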). The settings on record: HEK293-TLR3 RL24 IRF3 luciferase reporter, at 10 µM, stronger effect = higher value.
Assay [13] deals with Muscarinic acetylcholine receptor M4 (Homo sapiens) (UniProt P08173). As to the kind of experiment: compounds altering M4/GIRK thallium flux, either direction, primary screen, M4 allosteric agonist project, cell-based, HEK293 M4/GIRK, BTC-AM (AID 625;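 active means fluorescence slope after compound addition differing from the mean of all tested samples at 99.7% confidence, mostly higher but some lower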;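 further: thallium influx through GIRK channels coupled to M4 in HEK293 cells with BTC-AM dye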). The settings on record: at 10 µM, actives lie on both sides.
Assay [14] addresses Solute carrier family 12 member 5 (Homo sapiens) (UniProt Q9H2X9). As to the kind of experiment: KCC2 modulators in sodium-free buffer, confirmation, cell-based, HEK293 KCC2, thallium flux, secondary assay (AID 1713;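 active means thallium flux slope above the same plate's solvent-only control mean plus 3 SD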). The conditions noted are these: FluoZin2 fluorescence, at 10 µM, stronger effect = higher value.
Another assay is described as follows: PubChem AID 1714.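 Further: raw slope of fluorescence over initial fluorescence between 10 and 20 s after thallium.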 The settings on record: HEK293-KCC2 + bumetanide/ouabain, thallium flux FluoZin2; at 10 µM; stronger effect = higher value.
Assay [15] addresses Solute carrier family 12 member 5 (Homo sapiens) (UniProt Q9H2X9). As to the kind of experiment: KCC2 modulators without ouabain present, confirmation, cell-based, HEK293 KCC2, thallium flux, FluoZin2, secondary assay 2 (AID 1715;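 active means thallium flux slope more than 3 SD above or below the plate's solvent-only control mean, mostly below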;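 further: raw slope with 0.1% DMSO as baseline and bumetanide as block control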). The conditions noted are these: HEK293-KCC2, thallium flux FluoZin2 fluorescence; at 10 µM; actives lie on both sides.
Assay [16] in a line: thallium flux modulation in parental HEK cells, confirmation, counter-screen for KCC2 modulator project, cell-based, counterscreen 1 (AID 1716;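 active means thallium flux rate significantly above the same plate's solvent-only control wells, beyond their mean plus 3 SD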). The settings on record: HEK293 parental cells, thallium flux FluoZin2, ouabain; at 10 µM; baseline-ratio fluorescence slope, 10–20 s after thallium.
For assay [17], the target named is Solute carrier family 12 member 5 (Homo sapiens) (UniProt Q9H2X9). As to the kind of experiment: KCC2 inhibitors and activators, ouabain retest, confirmation, HEK-KCC2 cells (AID 1717;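 active means thallium flux slope beyond 3 SD from same-plate DMSO control mean in most replicates, usually higher, sometimes lower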;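 further: slope of initial-normalized fluorescence between seconds 10 and 20 after thallium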). The settings on record: HEK293-KCC2, thallium flux FluoZin2 fluorescence, at 10 µM, bidirectional: low = inhibitor, high = activator.
The nature of assay [18]: native HEK Tl+ uptake effects, second counter-screen – HEK cells, counterscreen 2, counter-screen for KCC2 modulator project, confirmation (AID 1718;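 active means thallium flux slope above the same plate's solvent-control mean plus 3 SD in both duplicate wells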;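 further: run without ouabain in cells lacking the KCC2 cotransporter; slope of fluorescence scaled to its starting value between 10 and 20 s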). The conditions noted are these: HEK293 parental, thallium flux FluoZin-2 fluorescence slope; at 10 µM.
The mark [19] stands for this setting: measured here: cell density z-score.
[20] abbreviates: measured here: nuclear c-Myc green intensity z-score.
[21] abbreviates: measured here: nuclear pErk red intensity z-score, stronger effect = higher value.

The list shows a part of the results. Records with an inconclusive call do not appear. The source made the active and inactive calls.

Sequence of Solute carrier family 12 member 5 (Homo sapiens) (Q9H2X9 whole entry, looked up): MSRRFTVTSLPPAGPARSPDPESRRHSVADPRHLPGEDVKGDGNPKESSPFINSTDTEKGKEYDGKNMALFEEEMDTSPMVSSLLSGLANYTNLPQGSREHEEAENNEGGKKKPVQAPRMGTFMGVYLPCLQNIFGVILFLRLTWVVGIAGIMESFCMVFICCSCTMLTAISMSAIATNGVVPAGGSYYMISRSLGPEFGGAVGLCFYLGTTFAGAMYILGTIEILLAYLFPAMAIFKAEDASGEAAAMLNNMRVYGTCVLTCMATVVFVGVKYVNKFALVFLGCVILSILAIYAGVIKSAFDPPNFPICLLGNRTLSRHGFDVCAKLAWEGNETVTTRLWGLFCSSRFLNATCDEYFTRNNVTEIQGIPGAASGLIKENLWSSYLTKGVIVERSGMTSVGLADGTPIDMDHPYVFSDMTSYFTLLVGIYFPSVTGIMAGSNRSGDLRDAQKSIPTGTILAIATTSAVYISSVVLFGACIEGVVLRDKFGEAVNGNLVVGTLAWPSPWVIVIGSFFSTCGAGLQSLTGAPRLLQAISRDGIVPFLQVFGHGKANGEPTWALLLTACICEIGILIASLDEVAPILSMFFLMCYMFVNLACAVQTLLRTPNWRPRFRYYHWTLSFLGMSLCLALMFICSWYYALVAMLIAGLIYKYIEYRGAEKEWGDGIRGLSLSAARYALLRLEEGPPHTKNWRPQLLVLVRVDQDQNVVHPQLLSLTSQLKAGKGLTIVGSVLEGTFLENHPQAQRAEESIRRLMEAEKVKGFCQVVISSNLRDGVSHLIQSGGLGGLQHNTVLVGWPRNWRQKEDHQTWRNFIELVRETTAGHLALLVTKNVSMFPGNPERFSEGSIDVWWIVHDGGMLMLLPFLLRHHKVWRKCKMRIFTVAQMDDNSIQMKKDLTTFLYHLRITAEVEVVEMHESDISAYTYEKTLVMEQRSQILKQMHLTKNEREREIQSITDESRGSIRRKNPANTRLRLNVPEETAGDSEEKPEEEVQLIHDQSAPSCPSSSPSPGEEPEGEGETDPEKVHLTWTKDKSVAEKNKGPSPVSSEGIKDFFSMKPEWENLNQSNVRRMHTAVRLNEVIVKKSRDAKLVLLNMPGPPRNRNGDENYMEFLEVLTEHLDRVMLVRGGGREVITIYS
Sequence of Dual specificity protein phosphatase 6 (Homo sapiens) (Q16828 whole entry, looked up): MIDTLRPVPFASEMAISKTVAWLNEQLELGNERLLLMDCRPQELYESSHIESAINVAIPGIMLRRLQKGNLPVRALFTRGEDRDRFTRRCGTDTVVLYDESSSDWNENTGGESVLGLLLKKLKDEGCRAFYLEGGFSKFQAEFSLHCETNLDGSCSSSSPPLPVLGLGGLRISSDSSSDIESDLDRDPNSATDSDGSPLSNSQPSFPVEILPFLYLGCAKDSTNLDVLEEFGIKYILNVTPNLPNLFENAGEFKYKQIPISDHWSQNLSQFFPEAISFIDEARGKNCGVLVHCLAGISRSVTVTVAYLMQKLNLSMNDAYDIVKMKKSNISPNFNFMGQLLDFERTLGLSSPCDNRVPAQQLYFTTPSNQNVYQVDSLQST
Sequence of Alpha-2C adrenergic receptor (Homo sapiens) (P18825 whole entry, looked up): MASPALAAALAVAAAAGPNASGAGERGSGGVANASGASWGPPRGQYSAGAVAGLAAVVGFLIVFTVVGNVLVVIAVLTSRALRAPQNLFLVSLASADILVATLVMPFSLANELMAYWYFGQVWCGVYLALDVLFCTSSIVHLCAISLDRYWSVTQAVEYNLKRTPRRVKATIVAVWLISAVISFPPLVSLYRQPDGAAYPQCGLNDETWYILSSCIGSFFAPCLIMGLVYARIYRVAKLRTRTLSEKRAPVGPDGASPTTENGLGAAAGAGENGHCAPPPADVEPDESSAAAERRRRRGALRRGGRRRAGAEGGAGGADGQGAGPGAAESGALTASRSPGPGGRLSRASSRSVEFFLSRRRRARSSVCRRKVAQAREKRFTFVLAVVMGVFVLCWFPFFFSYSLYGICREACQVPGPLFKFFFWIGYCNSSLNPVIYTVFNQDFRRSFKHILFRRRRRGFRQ
Sequence of Voltage-gated potassium channel subunit beta-2 (Rattus norvegicus) (P62483 whole entry, looked up): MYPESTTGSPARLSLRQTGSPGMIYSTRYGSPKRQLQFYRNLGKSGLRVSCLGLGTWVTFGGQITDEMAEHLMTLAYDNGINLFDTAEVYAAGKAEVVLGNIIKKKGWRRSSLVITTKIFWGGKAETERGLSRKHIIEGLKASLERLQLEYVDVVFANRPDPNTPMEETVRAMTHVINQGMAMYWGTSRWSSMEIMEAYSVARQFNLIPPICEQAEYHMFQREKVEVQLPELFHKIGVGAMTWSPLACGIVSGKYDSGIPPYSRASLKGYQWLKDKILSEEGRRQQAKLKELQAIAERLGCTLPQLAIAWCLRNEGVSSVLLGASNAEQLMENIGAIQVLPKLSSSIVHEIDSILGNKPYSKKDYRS
Sequence of Muscarinic acetylcholine receptor M4 (Homo sapiens) (P08173 whole entry, looked up): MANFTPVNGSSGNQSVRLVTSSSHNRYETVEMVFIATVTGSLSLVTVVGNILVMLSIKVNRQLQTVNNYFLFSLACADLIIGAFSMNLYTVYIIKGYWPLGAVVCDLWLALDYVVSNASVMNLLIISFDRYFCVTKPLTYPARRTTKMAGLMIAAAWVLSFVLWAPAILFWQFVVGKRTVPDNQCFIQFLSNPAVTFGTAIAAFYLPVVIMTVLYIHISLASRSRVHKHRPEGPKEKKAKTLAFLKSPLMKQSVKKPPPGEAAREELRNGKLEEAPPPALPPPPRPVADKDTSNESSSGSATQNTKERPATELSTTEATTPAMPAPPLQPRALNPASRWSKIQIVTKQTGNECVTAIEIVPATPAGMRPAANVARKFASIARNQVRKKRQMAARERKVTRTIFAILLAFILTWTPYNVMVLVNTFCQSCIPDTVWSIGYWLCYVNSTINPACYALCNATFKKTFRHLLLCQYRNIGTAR

Consider `CN1CC[C@@]23CCCC[C@@H]2[C@@H]1Cc1ccc(O)cc13`, for which the cell count in assay [1] was determined as 612. In addition, the inhibition in assay [1] was -2% (inactive); in assay [3] it was -41.4% (inactive); in assay [5], -3.03% (inactive); in assay [10], -11.1% (inactive); in assay [11], -1.46% (inactive); in [12], 37.2% (inactive). Also, the inhibition of aggregation in assay [2] was -9.3% (inactive). Moreover, the nuclei count came out at 78.9% in [2] and 127% in [3]. The z-score is -1.02 in assay [4] (setting [19]), 0.228 in assay [4] (setting [20]) and 2.32 in assay [4] (setting [21]). Besides, the fluorescence slope in assay [6] is -0.439 (inactive). The NADPH fluorescence slope in assay [7] is 2.4e-05 (inactive). In addition, in assay [8], the slope was 0.00406 (inactive). Besides, the compound was classed as inactive in assay [9].
`C[C@@]1(CO)[C@H](O)CC[C@@]2(C)[C@H]1CC[C@H]1C[C@@H]3C[C@@]12CC[C@]3(O)CO` returned a cell count in assay [1] of 629. For the same compound, the inhibition was -4.1% (inactive) in assay [1]; -34.7% (inactive) in assay [3]; 1.48% (inactive) in [5]; -7.52% (inactive) in assay [10]; -34.2% (inactive) in [11]; 49.2% (inactive) in assay [12]. Besides, the inhibition of aggregation in assay [2] was -9.1% (inactive). Moreover, the figures for the nuclei count in [2] and in [3] were 9.1% and 113%, respectively. For the same compound, the z-score in assay [4] (setting [19]) is 0.71; in assay [4] (setting [20]), -0.0811; in assay [4] (setting [21]) it was -0.673. Further, the fluorescence slope in [6] was -0.469 (inactive). Besides, the NADPH fluorescence slope in [7] is -5.6e-05 (inactive). In addition, in assay [8], the slope was 0.00555 (inactive). Further, in assay [9], the compound was called inactive.
Take `[N-]=[N+]=CC(=O)OC[C@H](N)C(=O)O`: the cell count in assay [1] worked out at 594. In addition, the inhibition is -4% (inactive) in assay [1]; -25.7% (inactive) in assay [3]; 25.1% (inactive) in [5]; -8.35% (inactive) in assay [10]; 16.7% (inactive) in assay [11]; 21.9% (inactive) in assay [12]. The inhibition of aggregation in assay [2] was -0.4% (inactive). Moreover, the nuclei count worked out at 104% in assay [2] and 133% in assay [3]. Besides, the z-score in assay [4] (setting [19]) is -0.1; in assay [4] (setting [20]), -0.513; in assay [4] (setting [21]) it was -0.992. The fluorescence slope in [6] was -0.53 (inactive). Moreover, in assay [7], the NADPH fluorescence slope was 2.4e-05 (inactive). Also, the slope in assay [8] was 0.00503 (inactive). In addition, in [9], the compound was classed as inactive.
Take `CC1=NOC2(C)Nc3ncnn3C(c3ccccc3)C12` (stereo not given): the cell count in [1] amounted to 604. The inhibition in assay [1] was -11.4% (inactive); in assay [3], -129% (inactive); in assay [5], 1.98% (inactive); in assay [10] it was 2.9% (inactive); in [11], -5.02% (inactive); in assay [12], 6.14% (inactive). Further, the inhibition of aggregation in [2] was 21% (inactive). For the same compound, the nuclei count in assay [2] is 85%; in [3] it was 145%. The figures for the z-score in assay [4] (setting [19]), in [4] (setting [20]) and in assay [4] (setting [21]) were 0.203, 0.546 and 1.46, respectively. The fluorescence slope in [6] was -0.454 (inactive); in assay [13] it was 0.00509 (inactive). The NADPH fluorescence slope in [7] was -5.1e-05 (inactive). The slope in assay [8] was 0.00521 (inactive). Also, in assay [9], the compound was classed as inactive.
In the case of `COc1cc(-n2c(=S)[nH]c3ccc(C)cc3c2=O)c(Cl)cc1Cl`, in assay [14], the normalised thallium flux (F/F0 slope) was 0.0155 (active). In addition, the normalized thallium flux in the assay “PubChem AID 1714” was 0.0563 (active); in [15] it was 0.0344 (inactive). Further, the thallium flux rate (normalised fluorescence) in [16] was 0.0674 (active). In addition, in assay [17], the raw Tl+ flux slope (below DMSO = inhibition, above = activation) is 0.0437 (active). Also, the thallium flux slope in [18] was 0.0196 (active).

For the origin of these results see PubChem BioAssay.
